Assay results from PubChem BioAssay (NCI).
This is part of a sample that, as a whole, favours compounds with a hit. Of some 83,000 tested, about 20% had one in any assay.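 Treatment: one concentration, 48 hours, 96-well format. Scoring: percent growth, with anything below 10 considered active.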 A number with no mark means an inactive call. Calls of active or inactive are those of the source.

test system: A498 renal; test: NCI-60 one-dose screen, 48 h (100 = growth as untreated, 0 = no growth, -100 = all killed); conditions: 10 µM unless noted
Description: Growth inhibition of the A498 human tumor cell line is measured as a screen for anti-cancer activity. Cells are grown in 96 well plates and exposed to the test compound for 48 hours. Compounds are tested at a single concentration, which is 10^-5 M for most compounds. The reported endpoint is percent growth (GI% or GIPRCNT), where numbers from 0 - 100% represent growth inhibition, and numbers from -100% - 0 represent cell death. For example, a value of 40 represents 60% growth inhibition. A value of 0 means no net growth occurred over the course of the experiment. A value of -40 indicates 40% of cells at the beginning of the experiment died by the end of the experiment. A value of -100 means all cells are dead at the end of the experiment.
NCI-60 Human Tumor Cell Lines Screen was performed using the standard one-dose NCI protocol, which is described in more detail at https://dtp.cancer.gov/discovery_development/nci-60/default.htm.
Compounds with GIPRCNT values below 10 were considered active. Activity score was based on GIPRCNT using the following formula: […]
Score is 0 for GIPRCNT values of 100 or above, 50 for GIPRCNT values of 0, and 100 for GIPRCNT values of -100.

Structure (SMILES)	growth
COC1CC(O)C2=C(CC3C(/C(C)=C\CC=C(C)C)CCC3(C)O2)C1=O (stereo not given)	103%
O=C1NCCN1/N=C/c1c(Cl)n(Cc2ccc(Cl)cc2)c2ccccc12	-85.5% (active)
CCCCCCCCCCCCCCCCCCOc1ccccc1CC(=O)OCC[N+]1(C)CCCCC1	83.3%
COc1ccc(/C=N\NC(=O)c2ccc3nc(-c4ccc(Cl)cc4)[nH]c3c2)cc1	66.6%
Cn1cc(-c2csc(-c3cn(C)c4ccc(F)cc34)n2)c2cnccc21	78.3%
O=C(OCc1ccc2c(Br)cc(Br)c(O)c2n1)N1CCN(C(=O)c2cc3ccccc3[nH]2)CC1	20.3%
CCN1C(=O)N(CC)C2C1NN=c1s/c(=C\c3ccccc3)c(=O)n12 (stereo not given)	9.75% (active)
CC(=O)c1c(/C=C/c2ccc(C)cc2)c2ccccc2[nH]c1=O	81.2%
CNc1nc2ncc(-c3c(C)noc3C)cc2n1Cc1ccccc1	0.868% (active)
CCOC(=O)c1c(NC(=S)Nc2ccc([N+](=O)[O-])cc2)sc2c1CCCCC2	49.8%
CCOC(=O)c1c(C)nc2c(c1N)C(=O)C(=O)N2CCc1ccc(OC)c(OC)c1	55.5%
COc1ccc(NC(=O)c2sc3nc(C)c(C(=O)c4ccccc4)cc3c2N)cc1	-9.31% (active)
COc1cc(/C=C/C(=O)c2ccc(-n3cc(CN4CCN(c5cc6c(cc5F)c(=O)c(C(=O)O)cn6C5CC5)CC4)nn3)cc2)cc(OC)c1OC	34.9%
CS(=O)(=O)c1cccc(Nc2ncc3cc(-c4ccccc4Cl)ccc3n2)c1	5.57% (active)
O=C(OCC(O)(CO)C(=O)NC12CC3CC(CC(C3)C1)C2)c1ccc(Cl)cc1 (stereo not given)	102%
CN(CCNc1ccc(C(=N)N)cc1)c1ccc(C(=N)N)cc1	57.7%
O=C(CNc1ncco1)Nc1ccc(S(=O)(=O)c2ccc(NC(=O)CNc3ncco3)cc2)cc1	100%
Cc1ccc(C(F)(F)F)cc1N1CCN(C(=O)[C@H]2C[C@H]2c2ccc(C(F)(F)F)nc2)CC1	95.3%
CCOc1ccc(N2C(=O)CCSC2=S)cc1	102%
C#CCOc1ccc(C2=NN(C)C3N=C(Cl)c4ncn(C)c4N23)cc1OCC#C (stereo not given)	85.4%

Structure (SMILES)	growth
CCOc1ccccc1NC(=O)CCC(=O)OC	100%
Nc1c(C(=O)c2ccc(Cl)cc2)sc(Nc2ccccc2)c1-c1nc2ccccc2s1	46.2%
Nc1nc(Nc2ccc([N+](=O)[O-])cc2O)nc(C(Cl)(Cl)Cl)n1	36.5%
COc1cccc2cc(N(C)c3ncnc4ccccc34)ccc12	-7.44% (active)
O=C1C2C(c3cccs3)C=C(c3ccc(Cl)cc3)N2C(=S)N1c1ccccc1 (stereo not given)	88.6%
C1=C2CCCC3=Cc4ccccc4OC23Oc2ccccc21	5.61% (active)
O=C(O)CCCN1C(=O)CSC1=S	105%
C=C(c1ccc(OC)c(/C=C/C(=O)c2cc(OC)c(OC)c(OC)c2)c1)c1cc(OC)c(OC)c(OC)c1	-23.5% (active)
COC(=O)[C@@H](Cc1c[nH]c2ccccc12)NC[C@@H](O)CN1C(=O)/C(=C\c2cc(OC)c(OC)c(OC)c2)c2ccccc21	69.5%
Cc1ccc2nc(/C=C/c3ccc(N(C)C)cc3)cc(C)c2c1	27.2%
COC(=O)c1cc(-c2cc(OC)c(OC)c(OC)c2)[nH]c1N/N=C/c1c(Cl)cccc1Cl	-63.6% (active)
Nc1ccc(Cl)c2c(=O)c3ccccc3[nH]c12	69.3%
COc1ccc(-c2ccc(-c3ccc(C(=N)N)nc3)s2)cc1	94.3%
CCOC(=O)C1=CCC(n2cc(F)c(=O)[nH]c2=O)O1 (stereo not given)	99.9%
CCCCCCCCOC(=O)c1c(C)[nH]c(/C=C2\N=C(c3ccc[nH]3)C=C2OC)c1C	-7.97% (active)
Cn1cc(-c2csc(-c3cn(CCO)c4ccc(F)cc34)n2)c2cccnc21	45.3%
COc1cc(C2CC(c3cccc(Nc4ccncc4)c3)=Nc3c(N)ncnc3N2)cc(OC)c1OC (stereo not given)	87.4%
CC1(C)CC[C@]2(CO)CC[C@]3(C)[C@H](CC[C@@H]4[C@@]5(C)CC[C@H](O)C(C)(C)[C@@H]5CC[C@]43C)[C@H]2[C@H]1O	91.5%
COc1cc2c(cc1-c1c(C)noc1C)ncc1nc(C3CCOCC3)n(C3CCC(OC(F)F)CC3)c12 (stereo not given)	41.7%
CN1CCN(Cc2ccc(NC(=O)c3cncc(C#Cc4c(N)ncc5cc(F)ccc45)c3)cc2C(F)(F)F)CC1	73.6%
